# From PubChem
# Sampled rows, rich in hits. Any-hit rate of the full collection: about 7.3%.
# uPA generation = inhibitors of cell surface uPA generation; cell surface uPA generation assay, qHTS; Potency, µM (top dose mostly 38.3 µM), hits mostly inhibitors; 0.31% of 330,000 active; active = well fitted inhibition curve with a large enough effect; inconclusive = small, poorly fitted or top-dose-only effect; inactive = no such curve, though single readings can be large or run the other way; tested in mouse RAW 264.7 cells; also: nearly all actives have a fitted effect of over 55% in size
# SMN2 splice enh = enhancers of SMN2 splice variant expression; 2.8% of 210,000 active; AID 1458; HEK293 SMN2-luciferase splicing reporter, luminescence, 30-36 h; Potency, µM (series often up to 46.1 µM), hits mostly activators; also: nearly all actives have a fitted effect of over 55% in size
#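 HEK293 cells carry an SMN2 […]–luciferase reporter in which exon 7 inclusion puts luciferase in frame. Cells were plated 10-12 h before compound addition, then incubated 30-36 h at 37C. ONE-Glo luminescence was read; sodium butyrate at 4.5 mM final served as control.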
# ELG1 genotox = genotoxicity induction in ELG1-luciferase HEK293T cells; HEK293T ELG1-luciferase reporter, luminescence, 16 h; Potency, µM (highest dose often 46 µM), most hits filed as activators; 1.3% of 330,000 active; AID 504466; also: nearly all actives have a fitted effect of over 60% in size
#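 ELG1-luciferase HEK293T cells, 2,000/well; compound pinned in; 16 hr, 37 °C, 5% CO2; ONE-Glo, 30 min RT; luminescence on CCD imager.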
# NPC1 promoter act = NPC1 promoter activation. Huh7 NPC1 promoter luciferase reporter, 24 h. Potency, µM (doses to about 9.22 µM), usual class: activators. 2.4% of 320,000 active. AID 485313; also: nearly all actives have a fitted effect of over 60% in size
#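 In 1536-well qHTS, Huh7 cells harboring an NPC1 promoter–luciferase construct received compound for 24 h; activation was quantified by luminescence following luciferase reagent addition.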
# Rab9 promoter act = Rab9 promoter activation; Potency, µM (highest dose often 9.22 µM), usual class: activators; Huh7 Rab9 promoter-luciferase reporter, luminescence, 24 h; 2.8% of 320,000 active; also: nearly all actives have a fitted effect of over 60% in size
#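 Cells were plated at 1500 per well in reduced-serum medium with 10% FBS and left 2 h. Compound in DMSO was then added for 24 h at 37 °C. Reporter signal was read by luminescence after 10 min with luciferase detection reagent.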
# FLuc counter = counter-screen for miR-21 project: firefly luciferase inhibitors or activators; P08659; Potency, µM (doses to about 57.5 µM), hits mostly inhibitors; 6.9% of 360,000 active; purified FLuc, Km substrates, luminescence inhibition; also: nearly all actives have a fitted effect of over 55% in size
# Target sequence (P08659 whole entry, looked up): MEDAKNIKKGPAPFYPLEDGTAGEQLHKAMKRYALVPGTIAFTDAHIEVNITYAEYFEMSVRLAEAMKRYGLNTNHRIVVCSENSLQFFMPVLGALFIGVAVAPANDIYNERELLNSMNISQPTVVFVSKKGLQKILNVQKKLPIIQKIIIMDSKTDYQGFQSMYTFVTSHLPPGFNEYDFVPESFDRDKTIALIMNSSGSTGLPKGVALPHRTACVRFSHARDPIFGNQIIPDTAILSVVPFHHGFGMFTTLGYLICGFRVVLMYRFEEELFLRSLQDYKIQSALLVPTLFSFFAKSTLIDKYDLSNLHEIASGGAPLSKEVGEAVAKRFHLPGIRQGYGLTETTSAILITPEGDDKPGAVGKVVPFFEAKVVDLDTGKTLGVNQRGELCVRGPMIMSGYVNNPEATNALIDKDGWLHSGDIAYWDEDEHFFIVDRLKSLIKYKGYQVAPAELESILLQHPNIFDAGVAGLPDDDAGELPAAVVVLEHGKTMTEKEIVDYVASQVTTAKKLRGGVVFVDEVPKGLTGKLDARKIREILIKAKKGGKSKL
#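 Purified P. pyralis luciferase, 10 nM final, with Km-level 10 uM D-luciferin and 10 uM ATP in 50 mM Tris acetate pH 7.5, 10 mM Mg acetate, 0.01% Tween-20, 0.05% BSA; 6-point qHTS titration about 60 µM downward; luminescence read.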
# Numbers stand for hits; – = inactive; ? = inconclusive; · = no result given; [ ] = remark or other dose. Unless noted, calls follow the shape of the dose curve; as a rule, active = well fitted curve in the direction sought with a large enough effect; inconclusive = small, poorly fitted or top-dose-only effect, or another doubt; inactive = no such curve, though single readings can be large; an effect the other way counts as inactive or inconclusive.
SMILES,uPA generation,SMN2 splice enh,ELG1 genotox,NPC1 promoter act,Rab9 promoter act,FLuc counter
N#Cc1ccc(NC(=O)c2cc(-c3cccc(Cl)c3)on2)cc1,·,–,·,·,·,–
COc1ccc(C)cc1NS(=O)(=O)c1cc(Br)cc2c1N(C(C)=O)C(C)C2 (configuration not stated),·,–,·,·,·,–
O=C(CSc1nc2ccccc2s1)N1c2ccccc2Sc2ccc(Cl)cc21,·,–,–,–,–,–
Cc1cccnc1NC(=O)c1ccc2c(c1)OCCO2,–,·,16.4µM,–,?,13.5µM
CCOC(=O)c1sc2ncn(CC(=O)Nc3ccc(C)cc3Br)c(=O)c2c1C,·,–,·,·,·,–
Nc1nc2c(-c3ccc(Br)cc3)nnn2c2ccccc12,–,·,12µM,1µM,0.63µM,0.43µM
COc1ccc(C(=O)OCCCOC(=O)c2ccc(OC)cc2OC)c(OC)c1,–,·,–,–,–,–
COc1cccc(/C=C2\N=C3CCCCCN3C2=O)c1,–,–,?,–,–,13.5µM
CCCCOc1ccc(-c2cnc3ccccc3n2)cc1,–,1.41µM,?,0.398µM,0.447µM,0.426µM
COc1cccc(C(=O)NCC(=O)OCc2cc(=O)n3c(C)csc3n2)c1,·,·,·,·,·,–
CC1C/C(=C/c2ccco2)C(=O)/C(=C/c2ccco2)C1 (configuration not stated),·,–,?,–,–,?
Cc1ccc(-c2cnc3ccccc3n2)cc1C,–,·,?,?,–,0.536µM
Cc1ccccc1Nc1c(-c2ccc(N3CCOCC3)cc2)nc2cccc(C)n12,·,–,·,·,·,1.3µM
Cc1ccc(C(=O)COC(=O)c2cc(-c3cccs3)nc3ccccc23)cc1,·,–,·,·,·,2.4µM
Cc1c(C(=O)N2CCc3ccccc32)oc2ccccc12,–,3.5µM,3.7µM,?,3.5µM,0.95µM
CCc1ccc(C(=O)c2cn(CC(=O)Nc3ccc4c(c3)OCO4)c3cc(OC)c(OC)cc3c2=O)cc1,·,–,·,·,·,–
Cn1c(N=Nc2ccccc2)nc2ccccc21,–,0.631µM,1.16µM,0.708µM,0.398µM,0.477µM
c1ccc(-c2noc(-c3cccc4ccccc34)n2)nc1,–,16µM,?,?,–,0.76µM
CN(C)C(=O)c1ccc(-c2nccc(NCc3cccnc3)n2)cc1,·,–,·,·,·,·
O=c1c2c3c(sc2nnn1Cc1ccc(F)cc1)CCCC3,·,·,·,·,·,–
CSc1ccc(/C=C/c2nc3ccccc3n2S(=O)(=O)c2cccc(Cl)c2)cc1,·,?,·,·,·,0.076µM
O=C(Nc1ccc(Nc2ccccc2)cc1)c1ccc(Cl)cc1,–,·,·,·,·,·
COc1cc(NC(=O)Cn2nc(C(F)(F)F)c(Br)c2C)cc([N+](=O)[O-])c1,–,–[1.84 µM],–,–,–,–
COc1ccc(/C=C(\NC(=O)c2ccccc2)C(=O)OCC2CCCN3CCCCC23)cc1OC (configuration not stated),–,–,–,–,–,–
Fc1ccc(-c2onc3ccc(C4OCCO4)cc23)cc1,–,–,–,–,–,8.5µM
SMILES,uPA generation,SMN2 splice enh,ELG1 genotox,NPC1 promoter act,Rab9 promoter act,FLuc counter
COc1ccc(C(=O)/C=C/c2ccc(OC)c(COc3ccccc3F)c2)cc1,–,–,–,–,–,?
N#C/C(=C\c1ccc([N+](=O)[O-])o1)c1nc2ccccc2[nH]1,?,–,–,–,–,–
Fc1ccccc1,·,–,·,·,·,·
O=C(Nc1ccc(Br)cc1)Nc1ccccc1F,–,·,?,1.58µM,2.82µM,4.78µM
Cc1cc(=O)n2[nH]c(-c3ccc(F)cc3)nc2n1,–,–,?,–,–,12µM
COc1ccc(-c2[nH]c3ccccc3c2SCCNC(=O)c2cc(OC)c(OC)c(OC)c2)cc1,·,–,·,·,·,–
O=C(Cc1c[nH]c2ccccc12)Nc1nnc(C2CC2)s1,–,11.2µM,–,–,–,–
O=C(Nc1nnc(-c2cccs2)s1)C1CC1,–,?,?,–,5.01µM,–
COC(=O)c1c(NC(=O)COc2cc(C)c(Cl)c(C)c2)sc2c1CCCC2,·,–,·,·,·,–
COc1cccc(OCc2nc3ccccc3[nH]2)c1,?,13µM,?,3.2µM,3.5µM,6.7µM
CC(C)(C)C(=O)Nc1nc(-c2ccc3c(c2)OCO3)cs1,–,?,2.3µM,3.5µM,2.8µM,7.6µM
COc1cccc(-c2nnn(CCC(=O)O)n2)c1,–,–,–,–,–,–
Cc1nnc(CN(C)C(=O)c2cc(COc3ccc(F)cc3Cl)on2)o1,–,·,?,2.5µM,2.8µM,12µM
O=C(Nc1nc2ccccc2s1)C1CCN(C(=O)c2ccco2)CC1,–,·,–,–,–,–
CCn1c(CCNC(=O)c2cccs2)nnc1SCC(=O)NC1CCCCC1,·,–,–,–,–,–
